Screening results deposited in PubChem by National Center for Advancing Translational Sciences (NCATS).
ATXN viability – Viability Counterscreen for Primary qHTS for Inhibitors of ATXN expression; Potency, µM (doses to about 56.7 µM), usual class: cytotoxic; S2 cells (HEK-293 line with an ATXN2-luciferase reporter) viability, CellTiter-Fluor protease fluorescence, 24 h; AID 651635, 2014; hit rate 0.49% among 400,000; further: nearly all actives have a fitted effect of over 40% in size
USP2a block – qHTS Assay for Inhibitors of Ubiquitin-specific Protease USP2a Using CHOP2 as the Reporter; Ubiquitin carboxyl-terminal hydrolase 2 (Homo sapiens), O75604; USP2 core, Ub-CHOP2 coupled fluorogenic reporter, 485/531; Potency, µM (doses to about 38.3 µM), most hits filed as inhibitors; hit rate 0.01% among 330,000
Target sequence (O75604 whole entry, looked up): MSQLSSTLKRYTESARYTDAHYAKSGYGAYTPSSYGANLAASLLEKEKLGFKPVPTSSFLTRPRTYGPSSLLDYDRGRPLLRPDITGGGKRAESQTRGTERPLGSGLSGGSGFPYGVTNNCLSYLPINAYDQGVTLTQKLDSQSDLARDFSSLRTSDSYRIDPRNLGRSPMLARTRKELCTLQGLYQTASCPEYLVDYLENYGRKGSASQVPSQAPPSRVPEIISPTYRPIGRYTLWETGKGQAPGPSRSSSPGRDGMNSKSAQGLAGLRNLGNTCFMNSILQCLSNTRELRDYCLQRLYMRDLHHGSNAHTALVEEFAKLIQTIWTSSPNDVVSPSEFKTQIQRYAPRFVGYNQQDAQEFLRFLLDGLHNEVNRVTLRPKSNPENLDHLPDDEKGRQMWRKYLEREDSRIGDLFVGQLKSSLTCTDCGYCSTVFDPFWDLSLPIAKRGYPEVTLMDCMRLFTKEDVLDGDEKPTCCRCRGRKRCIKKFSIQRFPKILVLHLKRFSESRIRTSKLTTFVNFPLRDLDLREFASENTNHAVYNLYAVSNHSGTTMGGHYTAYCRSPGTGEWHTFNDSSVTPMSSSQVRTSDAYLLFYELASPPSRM
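USP2 core (10nM final) preincubated 30min RT with compound in 20mM Tris-HCl pH 8.0, 2mM CaCl2, 2mM beta-mercaptoethanol, 0.05% CHAPS; 25nM Ub-CHOP2 plus 25nM reporter substrate added, fluorescence (Ex485/Em531) read after 60min.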
ATXN2 expr inh – Primary qHTS for Inhibitors of ATXN expression; Potency, µM (titrated, usually from 57 µM), most hits filed as inhibitors; HEK-293 ATXN2-luciferase reporter, luminescence, 24 h; hit rate 0.72% among 360,000; further: nearly all actives have a fitted effect of over 55% in size
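qHTS (up to 57 uM final) was run with 24 h compound exposure of reporter cells at 37 °C. Each well was multiplexed: SteadyGlo luminescence measured ATXN2-luciferase expression after a fluorogenic Gly-Phe-AFC viability readout (25 uM final).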
USP1-UAF1 inh – Inhibitors of USP1/UAF1: Primary Screen; Ubiquitin carboxyl-terminal hydrolase 1 (Homo sapiens), O94782; hit rate 0.23% among 390,000; Potency, µM (doses to about 57.1 µM), actives largely listed as inhibitors; recombinant USP1/UAF1, Ub-Rhodamine cleavage fluorescence; further: nearly all actives have a fitted effect of over 60% in size
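USP1/UAF1 complex (1 nM) preincubated 15 min at room temperature with compound, then Ub-Rho substrate (150 nM final) added. Kinetic fluorescence at 480/540 nm over 6 reads at 60 s intervals; 50 mM HEPES pH 7.8, 0.5 mM EDTA, 0.1 mg/ml BSA, 1 mM TCEP, 0.01% Tween-20.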
IL-1B inflam inh – qHTS for Inhibitors of Inflammasome Signaling: IL-1-beta AlphaLISA Primary Screen; THP-1 LPS/ATP IL-1B secretion, AlphaLISA, 16 h; hits give low values; activity change, % at 57.5 µM; hit rate 4.7% among 360,000; AID 743279, 2014; in the data active means activity change below about -50%; inconclusive means mostly about -30% to -49%
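THP-1 cells pretreated 1 hr with compounds (up to 57.5 uM final), then stimulated with LPS (250 ng/mL final) plus ATP (1.25 mM final); secreted IL-1B measured by AlphaLISA after 16 hr, decreased signal indicating inhibition.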
Numbers stand for hits; 0 = inactive; ? = inconclusive; - = no result given; [ ] = dose if it differs, or a comment. In the library only some 4.8% were active in any assay of this set; here they are far more common. Unless noted, the call rests on the fitted dose curve; in most records, active means well fitted curve in the direction sought with a large enough effect; inconclusive means small, poorly fitted or top-dose-only effect, or another doubt; inactive means no such curve, though single readings can be large; an effect the other way counts as inactive or inconclusive.

SMILES	ATXN viability	USP2a block	ATXN2 expr inh	USP1-UAF1 inh	IL-1B inflam inh
O=C(NCC1(N2CCOCC2)CCCCC1)c1cnn(-c2nccc(-c3ccco3)n2)c1C1CC1	0	-	-	-	-
C=CCOc1ccccc1CNCCc1ccc(S(N)(=O)=O)cc1	0	0	0	0	0
CCCCn1c(N)c(N(CC(C)C)C(=O)c2ccc(-c3ccc([N+](=O)[O-])cc3)o2)c(=O)[nH]c1=O	0	0	0	0	0
Cc1ccc(NC(=O)CCc2c(C)nc3ncnn3c2C)cc1Cl	0	-	0	?	-
Cc1ccc(NC(=O)CN(C)C(=O)C2CSC3(C)CCC(=O)N23)cc1 (centres undefined)	0	-	-	0	0
CCOC(=O)c1cnc2c(C)cc(C)cc2c1NCCCN1CCOCC1	?	0	-	0	-70.8
CCOc1ccccc1NC(=O)CSc1nnc(CNC(=O)c2cccs2)o1	0	0	0	0	0
O=C(N/N=C/c1ccccn1)c1ccc(NC(=O)c2cccc([N+](=O)[O-])c2)cc1	0	0	0	0	0
COCCNc1nc(-c2cc3ccccc3o2)cs1	0	0	0	0	-53
CCc1nc2ccc(C(=O)Nc3cc(-c4ccccc4)ccc3OC)cn2c1N(C)Cc1ccc(OC)cc1	0	-	0	-	?
O=C(/C=C/c1c(Cl)cccc1Cl)Nc1ccncc1	0	0	0	0	-59.9
O=C(CN1C(=O)COc2ccc(S(=O)(=O)NC3CCCC3)cc21)Nc1ccc(Cl)cc1	-	-	0	0	-
CCOc1ccc(-n2c(=S)sc3c(=O)[nH]c(SCC(=O)NC4CCCCC4)nc32)cc1	0	-	-	0	0
OC(c1cc(C(F)(F)F)nc2c(Cl)cc(Cl)cc12)C1CCCCN1 (centres undefined)	?	0	?	0	-89.2
Cc1ccc(NC(=O)c2sc(N)nc2C)cc1	0	0	0	0	0
CSCCC(=O)Nc1nc(-c2ccccn2)cs1	0	0	0	0	0
CCN1CCN(S(=O)(=O)c2ccc(Cl)c(C(=O)N(C)C3CCCCC3)c2)CC1	0	-	-	?	0
CC1CCC(=C(C#N)C(=O)Nc2cccc(Cl)c2)CC1 (centres undefined)	0	0	0	0	-87
Cc1ccc(S(=O)(=O)N2C[C@H]3N(C(=O)OC(C)C)N(C(=O)OC(C)C)C[C@H](OC(=O)NCc4ccccc4F)[C@@]3(O)C2)cc1	?	-	0	0	0
N#C/C(=C\c1cccc([N+](=O)[O-])c1)c1nnc2n1CCCCC2	0	0	0	0	-91
CC(=O)Nc1ccc(-c2ccnc3c2CC(C)(C(=O)Nc2ccc(Cl)cc2)O3)cc1 (centres undefined)	0	-	?	-	-53
CN(C)c1nc(Cl)nc(N(C#N)CCOc2ccccc2)n1	0	0	0[11.3 µM]	0	-86
Cc1ccc(CC(=O)Nc2ccc(F)c([N+](=O)[O-])c2)cc1C	0	0	-	0	0
COC(=O)Cc1ccc(NC(=O)c2ccc(NC(=O)c3ccco3)cc2)cc1	0	0	0	0	-88
COc1cccc(CCc2nnc(CCC(=O)NCCC3CCCCO3)o2)c1 (centres undefined)	0	0	0	0	0
SMILES	ATXN viability	USP2a block	ATXN2 expr inh	USP1-UAF1 inh	IL-1B inflam inh
COc1ccc(Cl)cc1C(=O)Nc1cccc(-c2ccc3nncn3n2)c1	0	?	0	0	-64
COc1ccc2c(c1)c[n+](C)c1c3cc(OC)c(OC)cc3ccc21	?	-	18µM	-	?
CCOC(=O)c1cccc(NS(=O)(=O)c2ccc3[nH]c4c(c3c2)CCCC4)c1	?	-	?	0	-
CN(Cc1c(F)cccc1Cl)C(=O)c1cccc(S(=O)(=O)N2CCN(Cc3ccccc3)CC2)c1	0	-	0	0	0
O=C(N1CCN(Cc2ccc3c(c2)OCO3)CC1)C12CC3CC(CC(C3)C1)C2	0	0	0	0	-85
O=C(Nc1ccccc1)OCC1CCCO1 (centres undefined)	0	-	0	0	0
CCc1ccc(C(C)NC(=O)C2(C)CC2(Br)Br)cc1 (centres undefined)	0	0	0	0	-61
O=C1N=C(N2CCOCC2)S/C1=C/c1cc2c(cc1[N+](=O)[O-])OCO2	0	0	0	0	-100
CCOC(=O)C1CCCN(C(=O)c2ccc3oc(Cc4ccccc4)nc3c2)C1 (centres undefined)	0	0	-	0	0
N#C/C(=C\c1ccncc1)c1nc2ccccc2[nH]1	0	0	0	0	-64
O=C(Nc1ccccc1)C1=C[C@H](C2CCCCC2)C[C@H](OCc2ccc(CO)cc2)O1	?	0	0	0	-51.0
O=C(O)c1cc(-c2ccc(/C=C3/SC(=S)N(Cc4ccccc4)C3=O)o2)ccc1Cl	-	0	0	25µM	0
COCC(=O)OC1CCn2c1nc1c2C(=O)C(C)=C(NC(C)=O)C1=O (centres undefined)	-	-	10µM	4.5µM	0
COc1ccc2nc(C)cc(N/N=C/c3cccc(OC)c3O)c2c1	-	0	?	0	-99
COc1ccc(CCN(C)CC(=O)Nc2ccc(F)c(Cl)c2)cc1OC	0	0	0	?	-58
CCN(CC)S(=O)(=O)c1ccc2c(c1)N(CC(=O)NCCCN1CCN(c3cc(C)ccc3C)CC1)C(=O)CO2	15.8µM	-	31.6µM	0	-
CCCCc1ccc(NC(=O)CC(C)(C)C)cc1	0	0	0	0	-76
COc1ccc(NC(=O)c2ccc3c(c2)OCCO3)cc1OC	0	0	0	?	0
COc1ccc(CCNC(=O)CCn2c(=O)c3cccn3c3ccc(F)cc32)cc1OC	-	-	-	0	-
O=C(Nc1cccc(S(=O)(=O)N2CCCC2)c1)[C@H]1C[C@H](O)[C@@H](CO)O1	0	-	0	-	0
COc1ccc(-c2nn3c(C4CCCCC4)nnc3s2)cc1OC	0	0	0	0	0
CC(=O)Nc1ccc(S(=O)(=O)N2CCC(c3nc4c(nnn4Cc4ccccc4Cl)c(=O)[nH]3)CC2)cc1	0	0	0	0	-51
Cc1ccc(NS(=O)(=O)c2ccc3c(c2)CC(C)N3C(=O)C2CCC2)cc1Cl (centres undefined)	0	-	?	0	-
CN(C)CCCNC(=O)/C(=C\C=C\c1ccccc1)NC(=O)c1ccc([N+](=O)[O-])cc1	0	0	0	0	-56.8
Cc1cccc(C)c1NC(=O)C1C(c2ccc3c(c2)OCO3)=Nc2ccccc2N1C(=O)c1cccc(C(F)(F)F)c1 (centres undefined)	-	-	-	-	-57
